PubChem BioAssay (NCI)
“And” between values parts separate entries of the source, which are not always exact repeats. Equal entries are not always repeated. The panel holds about 83,000 compounds, 20% with a hit somewhere; the sample as a whole holds those more often.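 The endpoint reported here, percent growth, reads 100 for growth as untreated, 0 for no net growth and -100 for all cells dead.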 The source holds several records for some structures; these can differ, active in one and inactive in another. The source made the active and inactive calls. The calls were made as follows: active = growth percent below 10; inactive = the rest.

What was measured:
Test in all cases: NCI-60 one-dose screen, 48 h (100 = growth as untreated, 0 = no growth, -100 = all killed)
Details in all cases: 10 µM
RPMI-8226 leukemia = system: RPMI-8226 leukemia
OVCAR-8 ovarian = system: OVCAR-8 ovarian
OVCAR-5 ovarian = system: OVCAR-5 ovarian
OVCAR-4 ovarian = system: OVCAR-4 ovarian
SK-OV-3 ovarian = system: SK-OV-3 ovarian
IGROV1 ovarian = system: IGROV1 ovarian
OVCAR-3 ovarian = system: OVCAR-3 ovarian
HS 578T breast = system: HS 578T breast
NCI/ADR-RES ovarian = system: NCI/ADR-RES ovarian
T-47D breast = system: T-47D breast
BT-549 breast = system: BT-549 breast
MDA-MB-435 melanoma = system: MDA-MB-435 melanoma
SW-620 colon = system: SW-620 colon
HCT-116 colon = system: HCT-116 colon
HCC-2998 colon = system: HCC-2998 colon
KM12 colon = system: KM12 colon

| Structure (SMILES) | growth (RPMI-8226 leukemia) | growth (OVCAR-8 ovarian) | growth (OVCAR-5 ovarian) | growth (OVCAR-4 ovarian) | growth (SK-OV-3 ovarian) | growth (IGROV1 ovarian) | growth (OVCAR-3 ovarian) | growth (HS 578T breast) | growth (NCI/ADR-RES ovarian) | growth (T-47D breast) | growth (BT-549 breast) | growth (MDA-MB-435 melanoma) | growth (SW-620 colon) | growth (HCT-116 colon) | growth (HCC-2998 colon) | growth (KM12 colon) |
| --- | --- | --- | --- | --- | --- | --- | --- | --- | --- | --- | --- | --- | --- | --- | --- | --- |
| Cc1ccc(Sc2ccccc2N)cc1 | 89.8% (inactive) | 79.1% (inactive) | 82.7% (inactive) | 93.6% (inactive) | 94.9% (inactive) | 76.2% (inactive) | 121% (inactive) | 110% (inactive) | 84.3% (inactive) | 99.8% (inactive) | 89.8% (inactive) | 120% (inactive) | 58.3% (inactive) | 55.8% (inactive) | 132% (inactive) | 102% (inactive) |
| Cc1cc(N(CCOS(C)(=O)=O)CCOS(C)(=O)=O)ccc1C=Nc1ccc(-c2nc(Cc3ccccc3)sc2C)cc1 | 62.3% (inactive) | – | 67% (inactive) | – | 3.43% (active) | 11.4% (inactive) | 41.9% (inactive) | 79.8% (inactive) | 40.7% (inactive) | 20.5% (inactive) | 52.8% (inactive) | 63.2% (inactive) | 61.6% (inactive) | 63.4% (inactive) | -28.3% (active) | 68.7% (inactive) |
| C#CCN(Cc1ccc2nc(N)[nH]c(=O)c2c1)c1ccc(C(=O)NC(CCC(=O)O)C(=O)O)cc1 (stereo not drawn) | 51.3% (inactive) | 39.3% (inactive) | 107% (inactive) | 103% (inactive) | 49.7% (inactive) | 109% (inactive) | 67.2% (inactive) | 88.9% (inactive) | 47.7% (inactive) | – | 76.9% (inactive) | 90.7% (inactive) | 61.8% (inactive) | 45.7% (inactive) | 31.6% (inactive) | 70.2% (inactive) |
| O=[N+]([O-])c1cc[n+]([O-])cc1 | 102% (inactive) | 103% (inactive) | 145% (inactive) | 111% (inactive) | 130% (inactive) | 107% (inactive) | 114% (inactive) | 104% (inactive) | 103% (inactive) | 120% (inactive) | 92.4% (inactive) | 112% (inactive) | 99.3% (inactive) | 107% (inactive) | 97% (inactive) | 104% (inactive) |
| COc1ccc(C(=O)C(CN(C)C)CN(C)C)cc1 | 64.3% (inactive) | 41.1% (inactive) | 116% (inactive) | -93.8% (active) | 108% (inactive) | 140% (inactive) | -85% (active) | 83% (inactive) | 101% (inactive) | 9.04% (active) | 112% (inactive) | 36.8% (inactive) | -80.5% (active) | 4.91% (active) | 109% (inactive) | 108% (inactive) |
| C=C1C(=O)OC2CC1C(OC(C)=O)C/C(C)=C/CC/C(C)=C\CCC2(C)O (stereo not drawn) | -22.3% (active) | – | 65.7% (inactive) | -0.648% (active) | 102% (inactive) | – | 3.4% (active) | 72% (inactive) | 17.9% (inactive) | 4.13% (active) | -83.9% (active) | 18.6% (inactive) | 1.39% (active) | -64.7% (active) | -51.2% (active) | 23.2% (inactive) |
| CC1=CC(=C(c2ccc(N)cc2)c2ccc(N)cc2)C=CC1=N | -15.6% (active) and 33.4% (inactive) | 6.23% (active) and 16% (inactive) | 46.8% (inactive) and 53.3% (inactive) | 24.1% (inactive) and 33.7% (inactive) | 38.2% (inactive) | 70% (inactive) | -35.6% (active) and 28.4% (inactive) | 23.6% (inactive) and 89.5% (inactive) | 86.6% (inactive) and 101% (inactive) | 3.11% (active) and 11.3% (inactive) | 5.57% (active) and 81.8% (inactive) | 13.6% (inactive) and 24% (inactive) | 17.2% (inactive) and 39.1% (inactive) | 14% (inactive) and 11.5% (inactive) | 21.1% (inactive) and 48.1% (inactive) | 0.202% (active) and 9.48% (active) |
| CN(C)CCOC1(Cc2ccc(Cl)cc2Cl)CCC(C(C)(C)C)CC1 (stereo not drawn) | 11.6% (inactive) and -10% (active) | 36.5% (inactive) and -27.3% (active) | 43.8% (inactive) and 5.22% (active) | 36.1% (inactive) and 15.1% (inactive) | 69.6% (inactive) and 57.8% (inactive) | 41.7% (inactive) and 25.3% (inactive) | 39.5% (inactive) and 11.1% (inactive) | 52.4% (inactive) and 49.6% (inactive) | 27% (inactive) and 44.4% (inactive) | -21.2% (active) and -41.1% (active) | 58.8% (inactive) and 24% (inactive) | 11% (inactive) and -57.6% (active) | -51.8% (active) and -57.6% (active) | 13.2% (inactive) and -81.3% (active) | -92.9% (active) and -95.5% (active) | 20.2% (inactive) and -46.6% (active) |
